Potency and affinity values are given separately.
Molecular target: Protein disulfide-isomerase A6 (Homo sapiens) (UniProt Q15084)
Test: reduced insulin turbidity driven by ERp5 (PDIA6) – biochemical, absorbance 650 nm, cherry-picked samples, dose response (AID 720566);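 note: negative values mean less insulin aggregation so ERp5 inhibition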
Conditions: Recombinant ERp5 insulin aggregation; series mostly up to 35 µM; activity change, negative = inhibition: at the top concentration;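 active = in all runs, an absorbance decrease of 25% or more of the average positive control decrease; inconclusive = runs conflict, with both active and inactive results; inactive = all runs inactive, opposite-direction effects included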

Sequence of Protein disulfide-isomerase A6 (Homo sapiens) (Q15084 whole entry, looked up): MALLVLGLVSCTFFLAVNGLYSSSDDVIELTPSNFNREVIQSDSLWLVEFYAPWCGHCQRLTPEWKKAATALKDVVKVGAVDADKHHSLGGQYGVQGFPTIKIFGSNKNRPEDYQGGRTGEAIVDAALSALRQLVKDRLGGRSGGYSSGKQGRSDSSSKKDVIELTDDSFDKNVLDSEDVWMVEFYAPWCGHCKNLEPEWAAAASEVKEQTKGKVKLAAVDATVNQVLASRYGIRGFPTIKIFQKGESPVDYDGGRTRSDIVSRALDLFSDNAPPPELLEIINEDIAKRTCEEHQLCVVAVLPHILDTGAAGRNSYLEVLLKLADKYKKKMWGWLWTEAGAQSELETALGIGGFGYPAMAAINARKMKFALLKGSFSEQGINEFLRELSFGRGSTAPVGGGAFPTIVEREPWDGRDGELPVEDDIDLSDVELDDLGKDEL

Activity change, negative = inhibition, inactive:
CCCNC(=O)C[C@H]1CC[C@@H]2[C@@H](COc3ccc(NC(=O)c4ccccc4)cc3C(=O)N2C)O1 3.57%
O=C(NNC(=O)c1ccc2ccccc2c1)Nc1ccc(F)cc1 -2.38%
O=C(NN=c1c(=O)c2ccccc2c1=O)c1ccccc1 -24.4%
CN(CC(=O)Nc1ccc(F)cc1)CC(=O)NC1CCCCC1 9.17%
CC(C)C#Cc1ccc2c(c1)O[C@@H](CN(C)C(=O)C1CC1)[C@@H](C)CN([C@@H](C)CO)S2(=O)=O -7.81%
CCC[C@@H](CN1CCC[C@H]1CN1C(N)=NC[C@H]1CC(C)C)N1C[C@@H]([C@H](C)CC)N(CCCC2CCCC2)C1=N 8.04%
COc1ccc(S(=O)(=O)N(C)C[C@@H]2Oc3ccc(NC(=O)c4ccncc4)cc3C(=O)N([C@H](C)CO)C[C@@H]2C)cc1 -5.69%
CCCC(=O)N1CC2(C1)CN(C(=O)C1CCCCC1)[C@H](CO)c1[nH]c3cc(OC)ccc3c12 3.38%
CN(C)C(=O)C[C@H]1C[C@H]2c3cc(NS(C)(=O)=O)ccc3O[C@H]2[C@@H](CO)O1 2.6%
O=C(C[C@@H]1CC[C@@H]2[C@H](COC[C@@H](O)CN2S(=O)(=O)c2ccccc2)O1)NCCN1CCCC1 2.02%
COc1ccccc1S(=O)(=O)N1C[C@H](O)COC[C@H]2O[C@@H](CC(=O)O)CC[C@@H]21 1.3%
C[C@@H]1CN([C@H](C)CO)C(=O)Cc2cc(NC(=O)c3ccncc3)ccc2O[C@H]1CN(C)S(=O)(=O)c1cn(C)cn1 2.41% [at 30 µM]
COC(=O)C[C@H]1C[C@H]2c3cc(NC(=O)Cc4ccncc4)ccc3O[C@H]2[C@H](CO)O1 -11.9%
COc1ccc(NC(=O)Nc2ccc3c(c2)C(=O)N([C@H](C)CO)C[C@H](C)[C@@H](CN(C)C(=O)C2CCCCC2)OCCCC[C@H](C)O3)cc1 10.1%
O=C(NCCCN1CCCC1)c1ccc(CS(=O)(=O)c2c(Cl)cccc2Cl)o1 -2.6%
C[C@@H]1CN([C@@H](C)CO)C(=O)c2cc(NC(=O)Nc3ccc4c(c3)OCO4)ccc2O[C@@H]1CN(C)Cc1ccc(C(=O)O)cc1 -9.55%
COc1cccc(S(=O)(=O)N2CC3(CN(C(=O)Nc4cccc(F)c4)[C@H](CO)c4[nH]c5cc(OC)ccc5c43)C2)c1 4.84% [at 30 µM]
C[C@@H]1CN([C@H](C)CO)C(=O)c2cc(NC(=O)Nc3ccc(F)cc3)ccc2O[C@H]1CN(C)Cc1ccc(-c2ccccc2)cc1 0.559%
COc1ccc2c3c([nH]c2c1)[C@H](CO)N(C(=O)C1CCOCC1)CC31CCN(Cc2nccs2)CC1 4.53%
CCCNC(=O)C[C@@H]1C[C@H]2c3cc(NC(=O)CC4CC4)ccc3O[C@H]2[C@H](CO)O1 3.18%
Cc1noc(C)c1NC(=O)N(C)C[C@H]1Oc2c(NS(=O)(=O)c3ccc(Cl)cc3)cccc2C(=O)N([C@@H](C)CO)C[C@@H]1C -1.25% [at 30 µM]
C[C@@H]1CN([C@@H](C)CO)C(=O)c2cc(-c3cccc(C#N)c3)cnc2O[C@H]1CN(C)Cc1cncnc1 1.12%
C[C@@H]1CN([C@H](C)CO)C(=O)c2cc(NC(=O)Nc3cccc4ccccc34)ccc2O[C@@H]1CN(C)C(=O)Nc1cccc2ccccc12 10.4%
O=C(C[C@H]1C[C@@H]2c3cc(NC(=O)C4CCC4)ccc3O[C@@H]2[C@H](CO)O1)NCC(F)(F)F 1.45%
CC(C)NC(=O)N(C)C[C@@H]1Oc2ncc(-c3cc4ccccc4o3)cc2C(=O)N([C@H](C)CO)C[C@@H]1C 4.66%
COc1ccc2c3c([nH]c2c1)[C@H](CO)N(Cc1ccccc1Cl)CC31CN(C(=O)C2CC2)C1 9.35%
C[C@H]1CN([C@@H](C)CO)C(=O)c2cc(-c3cccc(C#N)c3)cnc2O[C@@H]1CN(C)Cc1cncnc1 1.3%
CC(C)CC#Cc1ccc2c(c1)O[C@@H](CN(C)C(=O)c1ccccn1)[C@@H](C)CN([C@@H](C)CO)S2(=O)=O -13.4%
CCCNC(=O)C[C@@H]1C[C@@H]2c3cc(NS(C)(=O)=O)ccc3O[C@@H]2[C@H](CO)O1 1.83%
CN1CCN(C(=O)C[C@@H]2C[C@@H]3c4cc(NC(=O)C5CCOCC5)ccc4O[C@@H]3[C@H](CO)O2)CC1 -0.931%
O=C(CCN1C(=O)/C(=C\c2ccccc2)SC1=S)NCCCN1CCOCC1 -1.25%
O=C(Nc1ccncc1)C1CCN(S(=O)(=O)c2cccc(C(F)(F)F)c2)CC1 -7.36%
O=C(C[C@H]1C[C@H]2c3cc(NC(=O)CC4CC4)ccc3O[C@H]2[C@@H](CO)O1)NCc1ccc(-c2ccccc2)cc1 -10.3% [at 30 µM]
C[C@H]1CN([C@@H](C)CO)C(=O)c2cccc(NC(=O)c3nc4ccccc4s3)c2O[C@@H]1CN(C)C(=O)Nc1ccc(C(F)(F)F)cc1 4.47%

From PubChem BioAssay AID720566 (Broad Institute, 2013)
